Experimental data published in PubChem BioAssay (NCATS).
Records with an inconclusive call do not appear. A call without a number means that no potency is given here. Unmarked numbers belong to inactive results. Calls of active or inactive are those of the source. The call rests on the fitted dose curve; in most records, active means well fitted inhibition curve with a large enough effect; inconclusive means small, poorly fitted or top-dose-only effect; inactive means no such curve, though single readings can be large or run the other way.

tested on: Zika virus NS2B-NS3 protease (linked construct); assay: Primary screen NINDS Rhodamine qHTS for Zika virus inhibitors (AID 1347160); conditions: purified NS2B-NS3 protease, Rhodamine110 substrate fluorescence; series mostly up to 57.1 µM; further: nearly all actives have a fitted effect of over 55% in size
Source text: Avindra Nath, Ph.D., National Institute of Neurological Disorders and Stroke (NINDS), Bethesda, MD
Radhakrishnan Padmanabhan, Ph.D., Georgetown University (GU), Washington D.C.
Zika Virus causes congenital defects, including microcephaly and is associated with Guillain-Barre syndrome, eningoencephalitis and myelitis in infected adult. […] Using a target-based approach, we hope to establish a screening paradigm to uncover novel, cell-active NS2B-NS3 protease (Zika Virus) specific inhibitors from NCATS' collection of small molecules using qHTS.
Four assay panel was created to identify potential Zika Virus inhibitors. Namely, (1) GU unlinked NS2B-NS3 AMC tagged protease qHTS, (2) GU unlinked NS2B-NS3 Rhodamine tagged protease qHTS, (3) NINDS linked NS2B-NS3 AMC tagged protease qHTS, (4) NINDS linked NS2B-NS3 Rhodamine tagged protease qHTS. Active compounds were re-acquired and re-screened to confirm inhibition. Inhibitors were further screened against various confirmatory and counterscreens in dose response format.
Early Translation Branch (ETB)
National Center for Advancing Translational Sciences (NCATS), Rockville, MD
National Institute of Health (NIH), Bethesda, Maryland
For the linked assay, Nath lab (NINDS) provided the purified linked NS2B-NS3 protease which is consists of hydrophilic domain of NS2B linked to the NS3 protease domain by a flexible (-[…]-) linker. Control compound aprotinin is obtained from Thermo Scientific (#78432; Waltham, Massachusetts). Rhodamine110 substrate ([N-Cbz]-Nle-Lys-Arg-Arg-Rhod110-Arg-Arg-Lys-Nle-[N-Cbz]) was purchased from either Genscript or Bachem.
1536-well Protease (Rhodamine110 Substrate) Assay:
Briefly, 3 microL of enzyme (25 nM final concentration), in assay buffer (10 mM Tris-HCl pH 8.0 with 0.01% Tween 20) were dispensed into a 1,536-well solid-bottom black plate (Greiner Bio One, Monroe, NC). Twenty-three nL of compounds (final concentration range 7.28 nM to 114 microM) or control Aprotinin (final concentration range 3.47 nM to 114 microM) were transferred via Wako Pin-tool (Wako Automation, Richmond, VA). Samples were incubated (room temperature, protected from light) for 15 minutes followed by a 1 microL Rhodamine110 substrate addition (1.5 microM final concentration). Plates were then immediately read on a ViewLux High-throughput CCD imager (PerkinElmer, Waltham, MA) equipped with FITC fluorescence optics (480(20) nm excitation, 540(25) nm emission), then incubated (room temperature, protected from light) for 15 minutes (~15% conversion). The change in fluorescence intensity over the 15-minute reaction period was normalized against no-inhibitor and no-enzyme controls and the resulting percent inhibition data were fitted to a 4-parameter Hill equation. Aprotinin was used as intraplate control.
Potency means the concentration at half of the fitted maximal effect.

SMILES | Potency | activity change, negative = inhibition
C=C1[C@@H]2[C@H]3OC(=O)C(=C)[C@@H]3CC[C@@](C)(O)[C@@H]2C[C@@H]1O[C@@H]1O[C@H](CO)[C@@H](O)[C@H](O)[C@H]1O | inactive | –
C[C@@H]1C[C@H](O[C@@H]2O[C@H](CO[C@@H]3OC[C@](O)(CO)[C@H]3O)[C@@H](O)[C@H](O)[C@H]2O)CC(C)(C)[C@H]1/C=C/[C@@H](C)O | inactive | –
Cc1nnc(C(C)C)n1C1CC2CCC(C1)N2CCC(NC(=O)C1CCC(F)(F)CC1)c1ccccc1 (stereo not given) | inactive | –
CCC(C)C(=O)O[C@@H]1[C@@H](O)[C@@H](O[C@H]2O[C@H](CO)[C@@H](O)[C@H](O)[C@H]2O)O[C@H](CO)[C@H]1O (stereo not given in full) | inactive | –
CC(=O)OC[C@]1(O)[C@H]2[C@H](OC(=O)CC(C)C)OC=C(CO[C@@H]3O[C@H](CO)[C@@H](O)[C@H](O)[C@H]3O)[C@H]2C[C@@H]1O | inactive | –
C[C@@H](OC(=O)/C=C/c1ccc(O)cc1)C1=C[C@]2(C=C[C@@H]3C(C(=O)O)=CO[C@@H](O[C@@H]4O[C@H](CO[C@@H]5O[C@H](CO)[C@@H](O)[C@H](O)[C@H]5O)[C@@H](O)[C@H](O)[C@H]4O)[C@@H]32)OC1=O | inactive | –
CCN[C@@H]1C[C@H](N)[C@@H](O[C@H]2OC(CN)=CC[C@H]2N)[C@H](O)[C@H]1O[C@H]1OC[C@](C)(O)[C@H](NC)[C@H]1O | inactive | –
CC1CCC2(NC1)OC1C(=O)C3C4CCC5CC(O[C@@H]6O[C@H](CO)[C@@H](O)[C@H](O)[C@H]6O[C@@H]6O[C@@H](C)[C@H](O)[C@@H](O)[C@H]6O)CCC5(C)C4CCC3(C)C1C2C (stereo not given in full) | inactive | –
CN[C@@H]1[C@@H](O)[C@@H](O[C@@H]2[C@@H](O)[C@H](O[C@H]3O[C@H](CN)[C@@H](O)[C@H](O)[C@H]3O)[C@@H](N)C[C@H]2NC(=O)[C@@H](O)CN)OC[C@]1(C)O | inactive | –
C=C1CC2[C@]3(C)C(=C(O)C(=O)[C@@]2(C)[C@]2(C(=O)OC)C(=O)C(C)OC(=O)[C@@]12C)C(C)(C)C(=O)CC3O (stereo not given in full) | inactive | –
CC1(C)C(=O)N2c3ccccc3[C@]3(CC(n4cnc5ccccc5c4=O)C(=O)O3)[C@H]2N1O (stereo not given in full) | inactive | –
N[C@@H](CC(=O)N1CCn2c(nnc2C(F)(F)F)C1)Cc1[nH]nc2c(F)c(F)ccc12 | inactive | –
C=C1CC2C3(C)C(OC(C)=O)CC(=O)OC(C)(C)C3C(O)C(OC(C)=O)C2(C)C2C(=O)OC(C)C(=O)C12C (stereo not given) | inactive | –
CC(O)(CC(=O)O)CC(=O)O[C@@H]1[C@@H](O)[C@H](OCCc2ccccc2)O[C@H](CO)[C@H]1O (stereo not given in full) | inactive | –
CCOc1ccc(C(Nc2ccccn2)c2ccc3ccc(C)nc3c2O)cc1C (stereo not given) | inactive | –
CO[C@@H]1COCC[C@@H]1N[C@@H]1CC[C@@](C(=O)N2CCc3ncc(C(F)(F)F)cc3C2)(C(C)C)C1 | inactive | –
COc1c(C)c(C(=O)c2ccc(N)c(C(=O)O)c2)n2ccccc12 | inactive | –
CC(=O)OCC1=C[C@H](O)[C@@H]2C(C(=O)O)=CO[C@@H](O[C@@H]3O[C@H](CO)[C@@H](O)[C@H](O)[C@H]3O)[C@H]12 | inactive | –
C/C=C/C=C/C=C/C(=O)O[C@@H]1[C@@H](OC)C2=C(C(=O)N(C(C)C(=O)O)C2)[C@@]2(C)CCCC(C)(C)[C@H]12 (stereo not given in full) | 11.2 µM (active) | –
Cc1ccc(Sc2cncc3sc(C(N)=O)cc23)cc1 | inactive | –

SMILES | Potency | activity change, negative = inhibition
CC(c1c[nH]c2ccccc12)C(O)C(=O)O (stereo not given) | inactive | –
COc1ccc(C)c2sc(NC(=O)c3ccncc3)nc12 | inactive | –
CCC(=O)NS(=O)(=O)c1ccc(-c2c(-c3ccccc3)noc2C)cc1 | inactive | –
C#C[C@]1(O)CC[C@H]2[C@@H]3CCC4=C/C(=N/O)CC[C@@H]4[C@H]3CC[C@@]21CC | inactive | –
N[C@H]1C[C@H]1c1ccc(-c2cccc(O)c2)cc1 | inactive | –
COc1ccc2cc(OCC3(C(=O)O)CN(C(=O)c4ccc(F)cc4)C3)ccc2c1 | inactive | –
CN(C)c1cccc(-c2c3c(=O)n(-c4ccccc4Cl)[nH]c3cc(=O)n2C)c1 | inactive | –
CC1CC(O)CC(C)(C)C1(O)CCO (stereo not given) | inactive | –
C[C@@H]1O[C@@H](O[C@H]2[C@H](OC(=O)[C@]34CCC(C)(C)C[C@H]3C3=CCC5[C@@]6(C)CC[C@H](O[C@@H]7O[C@H](CO[C@@H]8OC[C@H](O)[C@H](O)[C@H]8O)[C@@H](O)[C@H](O)[C@H]7O)C(C)(C)C6CC[C@@]5(C)[C@]3(C)C[C@H]4O)OC[C@@H](O)[C@@H]2O)[C@H](O)[C@H](O)[C@H]1O[C@@H]1OC[C@H](O)[C@H](O[C@@H]2OC[C@@H](O)[C@H](O)[C@H]2O)[C@H]1O (stereo not given in full) | – | -14.5% [at 10.7 µM]
CC(=O)N(O)CCCCCN1C(=O)CCC1=O | inactive | –
COc1cc(N2CCC(O)CC2)ccc1Nc1cc(Nc2ccccc2S(=O)(=O)C(C)C)c2cc[nH]c2n1 | inactive | –
CC(=O)NC(CCC(=O)O)C(=O)NCCc1ccc(O)cc1 (stereo not given) | inactive | –
C=C1[C@H]2[C@H](O[C@@H]3O[C@H](COC(=O)/C=C/c4cc(OC)c(O)c(OC)c4)[C@@H](O)[C@H](O)[C@H]3O)OC=C(C(=O)O)[C@H]2C[C@@H]1O | inactive | –
O=C(/C=C/c1ccc(O)cc1)OCC1=CC2OC(=O)C3=CO[C@@H](O[C@@H]4O[C@H](CO)[C@@H](O)[C@H](O)[C@H]4O)[C@H]1[C@@H]32 (stereo not given in full) | inactive | –
CCS(=O)(=O)N1CCC([C@@H](C)n2c(C)c(C(=O)NCc3c(OC)cc(C)[nH]c3=O)c3ccccc32)CC1 | inactive | –
C=C1[C@@H]2CC[C@@]3(C)[C@H](c4ccoc4)OC(=O)C[C@]13O[C@H]1CC(=O)C(C)(C)[C@H](CC(=O)OC)[C@]12C | inactive | –
CCC(C)(O)C(O)C(=O)OCc1ccc(O[C@@H]2O[C@H](CO)[C@@H](O)[C@H](O)[C@H]2O)c(OC)c1 (stereo not given in full) | inactive | –
CC1=CC(=O)C[C@H]2[C@@H]1CC[C@@H](C)[C@]21CO[C@H](c2ccoc2)C1=O | inactive | –
CNc1nc(Nc2cnn([C@H]3CCN(C4COC4)C[C@@H]3F)c2Cl)ncc1C(F)(F)F | inactive | –
C=C1C2(CCC(=O)OC2(C)C)CC(OC(=O)/C(C)=C/C)C2(C)C13OC14C(=O)OC(C)(C(=O)C12C(=O)OC4C)C3OC(C)=O (stereo not given) | inactive | –
